# Measurements as given in PubChem BioAssay (Tox21).
# Records with an inconclusive call do not appear. Unmarked numbers belong to inactive results. Unless noted, calls come from the whole dose curve; as a rule, active = well fitted cell-killing curve with a large enough effect in the repeat runs (not every such curve was filed as active); inconclusive = weak or mixed curves, or effect the other way; inactive = no such curve, though single readings can be large or run the other way.
# Tested on: not listed separately
# Assay: qHTS assay to identify small molecule antagonists of the farnesoid-X-receptor (FXR) signaling pathway - cell viability counter screen (AID 743221); note: nearly all actives have a fitted effect of over 50% in size
# Conditions: FXR-bla HEK293T viability, CellTiter-Glo luminescence, 16 h; series mostly up to 62.6 µM; activity change, negative = cytotoxicity: at the top concentration
# Method in brief: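 Cytotoxicity counter screen run in the FXR-bla reporter wells: HEK 293T cells exposed to compound with 50 uM (final) chenodeoxycholic acid for 16 h, 37 C, then viability measured by CellTiter-Glo luminescence after 30 min, room temperature.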
# % is set by controls: 0 for no effect and ±100 for the full control effect.
row,Structure (SMILES),"activity change, negative = cytotoxicity"
1,OC(Cn1cncn1)(c1ccc(F)cc1)c1ccccc1F (stereo unspecified),-0.571%
2,CC(=O)CC(c1ccc(Cl)cc1)c1c(O)c2ccccc2oc1=O (stereo unspecified),17.7% [at 81.1 µM]
3,ClCC(Cl)Cl,8.07% [at 81.1 µM]
4,Oc1c(Cl)cccc1Cl,-0.435%
5,CCC1(c2ccccc2)C(=O)NC(=O)NC1=O,-1.18% [at 81.1 µM]
6,Fc1cc(Br)ccc1CBr,0.757%
7,O=NN1CCCCC1,0.31%
8,CS(=O)(=O)c1cc(C(F)(F)F)ccc1C(=O)c1cnoc1C1CC1,0.927%
9,O=[N+]([O-])c1cccc2c([N+](=O)[O-])cccc12,-0.298% [at 81.1 µM]
10,CCC(=O)C(CCN(C)C)(c1ccccc1)c1ccccc1,-30.7%
11,C[C@@H]1CN(C2CCC(C#N)(c3ccc(F)cc3)CC2)CC[C@]1(C(=O)O)c1ccccc1 (stereo partly specified),0.0787%
12,CCOP(=O)(N=C1SCCS1)OCC,14.3%
13,CN1CCC(O)(c2ccc(F)cc2)C(C(=O)c2ccc(F)cc2)C1 (stereo unspecified),5.61%
14,C[N+](=O)[O-],1.77%
15,O=C1OC(c2ccc(O)c(S(=O)(=O)O)c2)(c2ccc(O)c(S(=O)(=O)O)c2)c2c(Br)c(Br)c(Br)c(Br)c21,-2.08%
16,O=[N+]([O-])c1cc(Cl)c(Cl)c(Cl)c1,0.426%
17,O=C(Oc1ccc(Br)cc1)N1CCN2CCC1CC2,-4.37%

row,Structure (SMILES),"activity change, negative = cytotoxicity"
1,C=C(C)CN(CC)c1c([N+](=O)[O-])cc(C(F)(F)F)cc1[N+](=O)[O-],6.92%
2,NC(=O)c1cc([N+](=O)[O-])cc([N+](=O)[O-])c1,-3.18%
3,N#CC(Cl)(Cl)Cl,-0.159%
4,CCCCc1c(C)nc(NCC)[nH]c1=O,-3.76%
5,CCc1cc2c(s1)-n1c(C)nnc1CN=C2c1ccccc1Cl,7.67%
6,CCOP(=S)(OCC)SCSP(=S)(OCC)OCC,-1.73%
7,C(CCOCC1CO1)COCC1CO1 (stereo unspecified),0.346%
8,Nc1cc2c3c(c1)C(c1ccccc1)=N[C@@H](NC(=O)c1cccnc1)C(=O)N3CC2,3.32%
9,CCOc1nc(C(Cl)(Cl)Cl)ns1,-1.84%
10,Cc1cc(C)c(C(=O)P(=O)(C(=O)c2c(C)cc(C)cc2C)c2ccccc2)c(C)c1,0.241%
11,C[C@H]1CCC[C@H](O)CCCCCc2cc(O)cc(O)c2C(=O)O1,5.86% [at 81.1 µM]
12,CCCSC(=O)N(CCC)CCC,1.19%
13,CCCCN(CCCCO)N=O,0.393%
14,N#CCNCC#N,-0.907%
15,Cc1coc2c1CCC(C)C2 (stereo unspecified),6.11% [at 81.1 µM]
16,CCOC(=O)NC(=S)Nc1ccccc1NC(=S)NC(=O)OCC,-6.5%

# Biological target: Vitamin D3 receptor (Homo sapiens) (UniProt P11473)
# Sequence (P11473 whole entry, looked up): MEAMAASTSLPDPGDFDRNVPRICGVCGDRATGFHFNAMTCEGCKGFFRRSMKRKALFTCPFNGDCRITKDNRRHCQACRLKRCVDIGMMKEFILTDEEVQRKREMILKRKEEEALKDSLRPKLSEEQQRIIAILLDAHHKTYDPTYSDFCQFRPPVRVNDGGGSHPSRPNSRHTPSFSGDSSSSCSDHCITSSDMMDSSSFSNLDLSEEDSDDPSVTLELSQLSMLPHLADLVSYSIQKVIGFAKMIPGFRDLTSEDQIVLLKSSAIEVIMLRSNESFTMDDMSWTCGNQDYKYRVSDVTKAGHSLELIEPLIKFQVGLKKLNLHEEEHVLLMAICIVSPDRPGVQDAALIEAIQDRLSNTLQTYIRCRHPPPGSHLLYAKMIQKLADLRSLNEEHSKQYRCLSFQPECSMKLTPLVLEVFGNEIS
# Assay: qHTS assay to identify small molecule agonists of the vitamin D receptor (VDR) signaling pathway (AID 743222; calls by dose curve)
# Conditions: HEK293T VDR-UAS-bla, beta-lactamase FRET ratio, 16 h; series mostly up to 63.5 µM; activation: at the top concentration
# Method in brief: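 Cells carrying a VDR-driven beta-lactamase reporter are seeded at 2,000 per well and rested 4 h. Compounds in DMSO are added for 16 h at 37C, and FRET substrate fluorescence is measured after 2 h at room temperature.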
row,Structure (SMILES),activation
1,Cc1cnc[nH]1,-5.03%
2,OC(Cn1cncn1)(c1ccc(F)cc1)c1ccccc1F (stereo unspecified),-14.1%
3,CC(=O)CC(c1ccc(Cl)cc1)c1c(O)c2ccccc2oc1=O (stereo unspecified),-0.805% [at 81.1 µM]
4,Oc1c(Cl)cccc1Cl,-2.44%
5,CCC1(c2ccccc2)C(=O)NC(=O)NC1=O,0.517% [at 81.1 µM]
6,Fc1cc(Br)ccc1CBr,6.64%
7,O=NN1CCCCC1,4.47%
8,CS(=O)(=O)c1cc(C(F)(F)F)ccc1C(=O)c1cnoc1C1CC1,1.59%
9,CCC(=O)C(CCN(C)C)(c1ccccc1)c1ccccc1,-9.3%
10,C[C@@H]1CN(C2CCC(C#N)(c3ccc(F)cc3)CC2)CC[C@]1(C(=O)O)c1ccccc1 (stereo partly specified),6.01%
11,O=[N+]([O-])c1cccc2cccnc12,3.84% [at 81.1 µM]
12,CN1CCC(O)(c2ccc(F)cc2)C(C(=O)c2ccc(F)cc2)C1 (stereo unspecified),-4.32%
13,C[N+](=O)[O-],-0.315%
14,O=C1OC(c2ccc(O)c(S(=O)(=O)O)c2)(c2ccc(O)c(S(=O)(=O)O)c2)c2c(Br)c(Br)c(Br)c(Br)c21,-0.489%
15,O=[N+]([O-])c1cc(Cl)c(Cl)c(Cl)c1,0.479%
16,CN(C)CCc1ccc(O)cc1,-7.68%
17,O=C(Oc1ccc(Br)cc1)N1CCN2CCC1CC2,4.18%
18,CC(C)[N+](=O)[O-],3.65%
19,C=C(C)CN(CC)c1c([N+](=O)[O-])cc(C(F)(F)F)cc1[N+](=O)[O-],0.366%
20,NC(=O)c1cc([N+](=O)[O-])cc([N+](=O)[O-])c1,4.56%
21,CCc1cc2c(s1)-n1c(C)nnc1CN=C2c1ccccc1Cl,-11.7%
22,CCOP(=S)(OCC)SCSP(=S)(OCC)OCC,-0.646%
23,C(CCOCC1CO1)COCC1CO1 (stereo unspecified),3.01%
24,Nc1cc2c3c(c1)C(c1ccccc1)=N[C@@H](NC(=O)c1cccnc1)C(=O)N3CC2,0.736%
25,CCOc1nc(C(Cl)(Cl)Cl)ns1,0.499%
26,CCCSC(=O)N(CCC)CCC,5%
27,CCCCN(CCCCO)N=O,-0.23%
28,N#CCNCC#N,-1.81%
29,Cc1coc2c1CCC(C)C2 (stereo unspecified),2.4% [at 81.1 µM]
30,CCOC(=O)NC(=S)Nc1ccccc1NC(=S)NC(=O)OCC,5.75%

# Biological target: Vitamin D3 receptor (Homo sapiens) (UniProt P11473)
# Assay: qHTS assay to identify small molecule antagonists of the vitamin D receptor (VDR) signaling pathway (AID 743223; active = well fitted inhibition curve with a large enough effect in the signal ratio in the repeat runs, not every such curve was filed as active; the % refers to the signal ratio)
# Conditions: VDR-UAS-bla HEK293T, beta-lactamase FRET ratio, 16 h; series mostly up to 61 µM; activity change, negative = inhibition: at the top concentration
# Method in brief: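 Antagonist mode: compound added to VDR-bla cells alongside agonist 1alpha,25-dihydroxyvitamin D3 (3 nM final), incubation 16 h at 37C. Read-out is LiveBLAzer FRET fluorescence, 2 h at room temperature.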
row,Structure (SMILES),"activity change, negative = inhibition"
1,OC(Cn1cncn1)(c1ccc(F)cc1)c1ccccc1F (stereo unspecified),-5.76%
2,Oc1c(Cl)cccc1Cl,4.25%
3,CCC1(c2ccccc2)C(=O)NC(=O)NC1=O,9.67% [at 78.8 µM]
4,Fc1cc(Br)ccc1CBr,10.1%
5,O=NN1CCCCC1,-1.11%
6,CS(=O)(=O)c1cc(C(F)(F)F)ccc1C(=O)c1cnoc1C1CC1,7.22%
7,CCC(=O)C(CCN(C)C)(c1ccccc1)c1ccccc1,-1.17%
8,C[C@@H]1CN(C2CCC(C#N)(c3ccc(F)cc3)CC2)CC[C@]1(C(=O)O)c1ccccc1 (stereo partly specified),-1.14%
9,O=[N+]([O-])c1cccc2cccnc12,18% [at 78.8 µM]
10,C[N+](=O)[O-],16.3%
11,O=[N+]([O-])c1cc(Cl)c(Cl)c(Cl)c1,14.3%
12,O=C(Oc1ccc(Br)cc1)N1CCN2CCC1CC2,0.639%
13,CC(C)[N+](=O)[O-],11.8%
14,NC(=O)c1cc([N+](=O)[O-])cc([N+](=O)[O-])c1,0.992%
15,CCc1cc2c(s1)-n1c(C)nnc1CN=C2c1ccccc1Cl,15%
16,CCOc1nc(C(Cl)(Cl)Cl)ns1,-24.1%
17,Cc1cc(C)c(C(=O)P(=O)(C(=O)c2c(C)cc(C)cc2C)c2ccccc2)c(C)c1,2.25%
18,CCCCN(CCCCO)N=O,20.1%
